Each structure is given as a SMILES string. Several values for one entry are separate records, joined by “and”; a condition that tells them apart may be missing. Equal values may be shown once. About 79,000 compounds went through this panel and 15% of them were active in at least one assay; those are over-represented in the sample as a whole. Unmarked numbers belong to inactive results. Activity calls are given as the source filed them. Cut-off read from the data, not from the text of the source: active = growth inhibition above about 70%; inactive = the rest.

Assay [1] can be described thus: NCI Yeast Anticancer Drug Screen. Data for the rad50 strain (AID 155).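 Note: 0% = growth of vehicle-only cultures of the same strain.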 Particulars: S. cerevisiae rad50 strain growth inhibition; at 50.0 µM; active compounds read high. In short, it runs like this:
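Growth of the mutant yeast was measured after compound exposure and referenced to vehicle-treated cultures.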

The nature of assay [2]: NCI Yeast Anticancer Drug Screen. Data for the mec2-1 strain (AID 157). Particulars: S. cerevisiae mec2-1 strain, at 50.0 µM, active compounds read high. The gist of the method: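 Using mec2-1 yeast: add compound, measure growth, express inhibition versus vehicle-treated cultures.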
Assay [3] is described as follows: NCI Yeast Anticancer Drug Screen. Data for the sgs1 mgt1 strain (AID 161).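 Note: 0% = growth of cultures given vehicle only.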 Particulars: S. cerevisiae sgs1 mgt1 strain, at 50.0 µM, active compounds read high. The gist of the method:
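This yeast growth screen uses a strain with defined DNA-repair lesions; compound-treated growth is compared with vehicle-treated growth.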

A short description of assay [4]: NCI Yeast Anticancer Drug Screen. Data for the cln2 rad14 strain (AID 165).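 Note: 0% = growth equal to vehicle treated cultures.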 Conditions: S. cerevisiae cln2 rad14 strain, at 50.0 µM, active compounds read high. In short, it runs like this:
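Yeast strain cln2 rad14, bearing defects in cell cycle control and DNA repair, serves as the test system; values reflect growth inhibition compared with vehicle.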

Assay [5] can be described thus: NCI Yeast Anticancer Drug Screen. Data for the bub3 strain (AID 167). Particulars: S. cerevisiae bub3 mutant strain, at 50.0 µM, active compounds read high. In short, it runs like this: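 Whole-cell yeast assay. The mutant strain was incubated with compounds, and growth inhibition was determined by comparison with vehicle-treated cells.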
A short description of assay [6]: NCI Yeast Anticancer Drug Screen. Data for the mlh1 rad18 strain (AID 175). Conditions: S. cerevisiae mlh1 rad18 strain growth inhibition; at 50.0 µM; active compounds read high. The gist of the method:
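Steps: expose repair-defective yeast to compound; measure growth; express inhibition against vehicle-treated controls.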

Take `COc1cc2c[n+](C)c3c4cc5c(cc4ccc3c2cc1OC)OCO5`: the growth inhibition in assay [1] is -11.7%; in assay [2], -37.5%; in assay [3], -28.1%; in assay [4], -5.75%; in assay [5] it was -26.3%; in assay [6] it was -33.6%.
On to `Cc1nc2ccccc2c(=O)n1-c1ccc(N(CCCl)CCCl)cc1`, for which the growth inhibition in assay [1] was -0.6%; in assay [2], -9.25%; in assay [3] it was -17.1%; in assay [4], -6.9%; in assay [5], 4.8%; in assay [6] it was 4.5%.
Take `O.O.[NH-]C1CCCCC1[NH-].[Pt+2]` (stereo not given): the growth inhibition was 19.6% in assay [1]; 33.6% in assay [2]; 6.25% in assay [3]; -5.95% in assay [4]; 3.05% in assay [5]; 44.2% in assay [6].
For the molecule `Cc1cccc(C)c1CCl`, the growth inhibition in assay [1] is -1.45% and 23.5%; in assay [2], -9.75% and -12.8%; in assay [3], -8.15% and -4.3%; in assay [4] it was 12.9% and -38.5%; in assay [5], 9.65% and -1.35%; in assay [6] it was 6.95% and 20.7%.
Turning to `O=C([O-])C(F)(F)F.O=[N+]([O-])O.[Co+3].[NH2-].[NH2-].[NH2-].[NH2-].[NH2-]`, the growth inhibition in assay [1] was 5.25%; in assay [2] it was 2%; in assay [3], 7.7%; in assay [4] it was -5.65%; in assay [5], 5%; in assay [6], 39.6%.
As to `Cc1ccc(N2CC=C(c3ccccc3)OP2(=O)N(CCCl)CCCl)cc1` (stereo not given), the growth inhibition in assay [1] was 76.8% (active); in assay [2] it was 84.8% (active); in assay [3] it was 75.4% (active); in assay [4], 80.7% (active); in assay [5], 87.9% (active); in assay [6] it was 70.2% (active).
Regarding `[Pt].c1ccc([PH+](CC[PH+](CC[PH+](c2ccccc2)c2ccccc2)c2ccccc2)CC[PH+](c2ccccc2)c2ccccc2)cc1` (stereo not given), the growth inhibition in assay [1] was 22.8%; in assay [2], 14.3%; in assay [3], 25.6%; in assay [4], 8.6%; in assay [5], 16.6%; in assay [6] it was 8.75%.
`CCCCCCCCCCCCCCC[As](=O)(O)CCCCCCCCCCCCCCC`: the growth inhibition was 21.8% in assay [1]; 0.75% in assay [2]; 11.9% in assay [3]; 8.45% in assay [4]; 6.75% in assay [5]; 12.9% in assay [6].
`CC1(C)N=C(N)N=C(N)N1c1ccc(CCc2cccc(Cl)c2S(=O)(=O)F)c(Cl)c1`: the growth inhibition in assay [1] was 99.5% (active); in assay [2] it was 99.7% (active); in assay [3] it was 99.7% (active); in assay [4], 99.3% (active); in assay [5] it was 99% (active); in assay [6] it was 99.5% (active).
As to `COC1OC(CN=[N+]=[N-])C2OC12` (stereo not given), the growth inhibition in assay [1] was 5.4%; in assay [2], -0.3%; in assay [3], -3.2%; in assay [4], 3.9%; in assay [5], 0.6%; in assay [6], 7.95%.
On to `COC1=CC(=O)OC(CCc2ccccc2)C1` (stereo not given), for which the growth inhibition in assay [1] was -2.7%; in assay [2] it was -5.9%; in assay [3], -1.9%; in assay [4], -14.2%; in assay [5], -9.35%; in assay [6], -4.85%.
`c1cc[c]([Ge]([c]2ccccc2)[c]2ccccc2)cc1.c1cc[c]([Ge]([c]2ccccc2)[c]2ccccc2)cc1`: the growth inhibition in assay [1] is 7.75%; in assay [2], 1.45%; in assay [3] it was -1.7%; in assay [4], -4%; in assay [5], 4.8%; in assay [6] it was -3.65%.
With `O=[N+]([O-])c1ccc(SCl)c([N+](=O)[O-])c1`, the growth inhibition in assay [1] is 31.9%; in assay [2], 11.1%; in assay [3], 18.8%; in assay [4], 14.6%; in assay [5], 31.9%; in assay [6] it was 17.9%.
With `CC(=O)OC[C@]12C[C@H](OC(=O)CC(C)C)C(C)=C[C@H]1O[C@@H]1[C@H](O)[C@@H](O)[C@@]2(C)[C@@]12CO2`, the growth inhibition in assay [1] is 83.2% (active); in assay [2], 83% (active); in assay [3] it was 83.3% (active); in assay [4] it was 87.7% (active); in assay [5], 81.9% (active); in assay [6] it was 84.8% (active).
For the molecule `Cc1c(O)c(O)c(C)c(CCN)c1O`, the growth inhibition in assay [1] is 15.4%; in assay [2], 19.8%; in assay [3], 22.1%; in assay [4] it was -26.8%; in assay [5] it was 25.1%; in assay [6], 27.9%.
For the molecule `[N-]=[N+]=C1CNC(=O)NC1=O`, the growth inhibition in assay [1] is 9.9%; in assay [2], -19.6%; in assay [3] it was -10.6%; in assay [4], 0.05%; in assay [5], -0.15%; in assay [6], 1.05%.
Regarding `COCCOC(=O)CCl`, the growth inhibition in assay [1] was -4.35%; in assay [2], 0.4%; in assay [3] it was 10.9%; in assay [4], 0.45%; in assay [5], -0.7%; in assay [6], 25.5%.
Regarding `CCc1ccc(CCN2CCCCC2)nc1`, the growth inhibition in assay [1] was -24.6%; in assay [2], -21.4%; in assay [3], -21.4%; in assay [4], 6.75%; in assay [5], -15.5%; in assay [6], -1.6%.
Turning to `C/C=C/C=C\C=C/C(O)CC(OP(=O)(O)O)C(C)(O)/C=C/C1CC=CC(=O)O1` (stereo not given), the growth inhibition in assay [1] is -9.75%; in assay [2], -52%; in assay [3], -20.4%; in assay [4], 8.65%; in assay [5] it was -3.35%; in assay [6], -44.2%.
`CCOC(=O)/C(=C\c1ccc(OC)cc1)[Se]c1ccccc1`: the growth inhibition is 50% in assay [1]; -11% in assay [2]; 39.5% in assay [3]; 13.8% in assay [4]; 44.6% in assay [5]; 59.9% in assay [6].

The values are drawn from PubChem BioAssay (NCI).
